Growth data for 13 compounds are collected here from PubChem BioAssay (NCI).

Test systems include DU-145 prostate; K-562 leukemia; MALME-3M melanoma; MDA-MB-231 breast; RXF 393 renal; SF-268 CNS; SF-295 CNS; SF-539 CNS; UACC-257 melanoma; M14 melanoma.
What all share (assay): NCI-60 one-dose screen, 48 h (100 = growth as untreated, 0 = no growth, -100 = all killed)
Details in all cases: 10 µM unless noted

Structures are written as SMILES. The panel holds about 83,000 compounds, 20% with a hit somewhere; the sample as a whole holds those more often.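 The endpoint reported here, percent growth, reads 100 for growth as untreated, 0 for no net growth and -100 for all cells dead.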 Unmarked numbers belong to inactive results. Active and inactive are the calls of the source. How the source made its calls: active means growth percent below 10; inactive means the rest.

As for `Cc1nc2cc(Nc3nc(NCCN)nc(Nc4ccc(F)cc4)n3)ccc2n1Cc1ccccc1`, the growth is 82.2% in the assay on DU-145 prostate; -36.8% (active) in the assay with K-562 leukemia; 93.5% with MALME-3M melanoma; 60.4% in the assay on MDA-MB-231 breast; 72% in the assay on RXF 393 renal; 71.8% with SF-268 CNS. Further, the growth in the assay on SF-295 CNS is 79.8%; with SF-539 CNS, 96%; in the assay on UACC-257 melanoma, 90.5%; with M14 melanoma it was 81.6%.

For `FC(F)(F)Oc1ccc2c(c1)C[C@H]1C[C@@H](c3ccoc3)N2O1`, the growth in the assay on DU-145 prostate is 110%; in the assay with K-562 leukemia, 91.8%; in the assay with MALME-3M melanoma it was 109%; in the assay with MDA-MB-231 breast, 93.9%; in the assay with RXF 393 renal, 134%; with SF-268 CNS, 126%. Further, the growth is 91.2% in the assay with SF-295 CNS, 93.9% in the assay with SF-539 CNS, 87.4% in the assay on UACC-257 melanoma and 117% with M14 melanoma.

Turning to `Cc1c(C)n(CC(O)CNC2CCCCC2C)c2ccccc12` (stereo not given), the growth in the assay with DU-145 prostate was -67.2% (active); with K-562 leukemia it was 4.09% (active); in the assay on MALME-3M melanoma, -64.1% (active); with MDA-MB-231 breast, -9.38% (active); in the assay with RXF 393 renal it was -90.2% (active); with SF-268 CNS, -42.5% (active). For the same compound, the growth in the assay on SF-295 CNS is -45.7% (active); in the assay with SF-539 CNS, -87.3% (active); with UACC-257 melanoma, -75.8% (active); in the assay on M14 melanoma, -59.4% (active).

With `O=C(COc1cccc(/C=C2\COc3ccccc3C2=O)c1)c1ccccc1`, the growth in the assay on DU-145 prostate was 101%; with K-562 leukemia, 17.1%; in the assay with MALME-3M melanoma, 90%; in the assay with MDA-MB-231 breast, 83.8%; with RXF 393 renal, 69.5%; in the assay on SF-268 CNS it was 88.7%. For the same compound, the growth is 115% in the assay on SF-295 CNS, 90.4% in the assay on SF-539 CNS, 72.9% in the assay with UACC-257 melanoma and 60.9% with M14 melanoma.

As to `COc1ccc(-c2c(-c3cc4c(c(OC)c3OC)OCO4)noc2N)cc1`, the growth with DU-145 prostate was 12.2%; in the assay with K-562 leukemia, 16.1%; in the assay on MALME-3M melanoma, 56.7%; in the assay on MDA-MB-231 breast, 48.7%; with RXF 393 renal it was -13.6% (active); in the assay with SF-268 CNS, 45.8%. In addition, the growth with SF-295 CNS is 2.69% (active); with SF-539 CNS, 1.11% (active); in the assay with UACC-257 melanoma, 66.8%; in the assay on M14 melanoma, 12.6%.

For the compound `COc1cc(OCc2cccc(-c3ccc(C(O)c4nccs4)cc3)c2C)cc(OC)c1C=O` (stereo not given), the growth with DU-145 prostate was 53.6%; in the assay with K-562 leukemia it was 18%; in the assay with MALME-3M melanoma it was 7.88% (active); with MDA-MB-231 breast, 54.5%; with RXF 393 renal, 59.5%; in the assay with SF-268 CNS it was 65%. The growth is 35.1% with SF-295 CNS, 69.4% with SF-539 CNS, 13.3% with UACC-257 melanoma and 32% with M14 melanoma.

In the case of `COc1cc(/C=C/C(=O)C2=C(/C=C/c3ccc(O)c(OC)c3)NC(=O)NC2c2ccc(O)c(OC)c2)ccc1O` (stereo not given), the growth with DU-145 prostate is 111%; with K-562 leukemia, 87%; in the assay on MALME-3M melanoma, 117%; with MDA-MB-231 breast it was 67.7%; in the assay on RXF 393 renal it was 97.1%; with SF-268 CNS, 93.5%. The growth is 93.1% in the assay on SF-295 CNS, 87% in the assay with SF-539 CNS, 85.6% in the assay on UACC-257 melanoma and 94% in the assay on M14 melanoma.

Consider `COc1ccc(/C=C2\CN(Cc3cn(CCCNc4ccnc5cc(Cl)ccc45)nn3)C/C(=C\c3ccc(OC)cc3)C2=O)cc1`, for which the growth is 40.2% with DU-145 prostate; 63.2% in the assay on K-562 leukemia; 98.4% in the assay with MALME-3M melanoma; 52.6% in the assay on MDA-MB-231 breast; 27.7% in the assay on RXF 393 renal; 45.5% with SF-268 CNS. Moreover, the growth in the assay on SF-295 CNS was 72.6%; in the assay with SF-539 CNS it was 78.1%; with UACC-257 melanoma, 56%; in the assay on M14 melanoma, 70.8%.

On to `COc1ccc(-c2[nH]ncc2Nc2cc(OC)c(OC)c(OC)c2)cc1`, for which the growth in the assay with DU-145 prostate was 46.5%; in the assay on K-562 leukemia, 57.2%; in the assay on MALME-3M melanoma, 44.1%; with MDA-MB-231 breast, 53.3%; in the assay with RXF 393 renal, 20.5%; with SF-268 CNS it was 53.1%. Also, the growth in the assay on SF-295 CNS is 13%; in the assay with SF-539 CNS it was 1.83% (active); in the assay on UACC-257 melanoma, 66.5%; in the assay on M14 melanoma, 31.1%.

Turning to `ONc1nc(NO)c2[nH]cnc2n1`, the growth in the assay on DU-145 prostate is 74.6%; in the assay on K-562 leukemia, 23%; in the assay with MALME-3M melanoma, 90.8%; in the assay on MDA-MB-231 breast, 77.4%; in the assay on RXF 393 renal it was 86.1%; in the assay with SF-268 CNS, 58.8%. Also, the growth in the assay with SF-295 CNS is 91%; with SF-539 CNS, 103%; with UACC-257 melanoma, 105%; in the assay on M14 melanoma it was 76.7%.

For `COc1ccc(/C=C2\Oc3cc(C)c(Cl)cc3C2=O)cc1OC`, the growth was 104% in the assay with DU-145 prostate; 86.6% in the assay on K-562 leukemia; 99.7% with MALME-3M melanoma; 102% in the assay with MDA-MB-231 breast; 111% with RXF 393 renal; 102% in the assay on SF-268 CNS. The growth in the assay with SF-295 CNS is 95.7%; with SF-539 CNS, 92.7%; with UACC-257 melanoma, 101%; in the assay on M14 melanoma, 96.3%.

With `FC(F)(F)c1cc(CNc2nc(Cl)ncc2Br)cc(C(F)(F)F)c1`, the growth with DU-145 prostate is 98.9%; in the assay with K-562 leukemia it was 50.2%; in the assay with MALME-3M melanoma, 91.1%; with MDA-MB-231 breast it was 89%; with RXF 393 renal, 92.6%; with SF-268 CNS it was 93.4%. The growth is 88.4% with SF-295 CNS, 85% with SF-539 CNS, 80.8% with UACC-257 melanoma and 93.9% in the assay on M14 melanoma.

For the compound `O=C1CC(c2ccsc2)c2snc(-c3ccc(Cl)cc3)c2N1` (stereo not given), the growth in the assay on DU-145 prostate is 19.4%; in the assay with K-562 leukemia, 16.4%; in the assay on MALME-3M melanoma it was 37.7%; with MDA-MB-231 breast, 90%; in the assay on RXF 393 renal, 25.4%; in the assay with SF-268 CNS, 56.1%. The growth with SF-295 CNS is 17.1%; in the assay with SF-539 CNS it was 32.4%; in the assay on UACC-257 melanoma it was 50%; with M14 melanoma, 13.9%.
